Several values for one entry are separate records, joined by “and”; a condition that tells them apart may be missing. Equal values may be shown once. Results filed as inconclusive are left out. A call without a number means that no potency is given here. The source holds several records for some structures; these can differ, active in one and inactive in another. Activity calls are given as the source filed them. Calls follow the shape of the full dose curve.
experiment: p53 small molecule agonists, cell-based qHTS assay with human liver microsomes: qHTS cell viability counter screen (AID 1963579); settings: p53RE-bla HCT-116 viability, ATP luminescence, 16 h, HLM; series mostly up to 66 µM; activity change, negative = cytotoxicity: at the top concentration; also: nearly all actives have a fitted effect of over 45% in size
Summary of the method: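 In this multiplexed counter screen, the reporter plates were subsequently treated with CellTiter-Glo so that cell viability, reflected by luminescence, could be recorded for p53RE-bla cells dosed 16 h with compounds under microsomal activation (HLM and NADPH).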
Potency is read from the fitted curve at half-maximal effect.

Compound | activity change, negative = cytotoxicity | Potency
O=C(NCc1cccnc1)Nc1ccc([N+](=O)[O-])cc1 | 8.73% (inactive) | 
ClC1=C(Cl)[C@]2(Cl)[C@@H]3[C@@H](Cl)[C@H](Cl)C[C@@H]3[C@@]1(Cl)C2(Cl)Cl | 2.42% (inactive) | 
COP(=O)(OC)OC=C(Cl)Cl |  | inactive
CNC(=O)CSP(=S)(OC)OC |  | inactive
CCOP(=O)(O)OCC (tested in a mixture with another compound) |  | inactive and 36.1 µM (active)
CC(C)OC(=O)Nc1cccc(Cl)c1 |  | inactive
C=CCc1ccc(OC)cc1 |  | inactive
COc1cc(OC)nc(NC(=O)NS(=O)(=O)c2ncccc2C(=O)N(C)C)n1 | 3.21% (inactive) | 
O=C(Cl)CCl | -0.472% (inactive) | 
NC(=O)CF | -3.48% (inactive) | 
CC(=[OH+])/C=C(/C)[O-].CC(=[OH+])/C=C(\C)[O-].CC(=[OH+])/C=C(\C)[O-].[Al] | 1.59% (inactive) | 
Cc1ccc(CCl)cc1 | -6.98% (inactive) | 
CC(C)(C)OOC(=O)c1ccccc1 |  | inactive
Nc1ccc(-c2ccc(N)cc2)cc1 |  | inactive
COP(N)(=O)SC (stereo unspecified) |  | inactive
Cc1ccc([N+](=O)[O-])cc1C |  | inactive
NC(=O)O | 4.66% (inactive) | 
Clc1cccc(Cl)c1 |  | inactive
CC(COc1ccc(Oc2ccccc2)cc1)Oc1ccccn1 (stereo unspecified) | -10.1% (inactive) | 
O=C(CBr)c1ccc(O)cc1 | -22% (inactive) | 
O=C1CCCN1 |  | inactive
CCCCCCCCCCCCCCCC[N+](C)(C)C |  | inactive
O=S(=O)(O)OOS(=O)(=O)O |  | inactive
CCCCCCCCOC(=O)c1ccccc1C(=O)OCCCCCCCC |  | inactive
CCCCCCCCCCCCCl |  | inactive
COP(=S)(OC)SCN1C(=O)c2ccccc2C1=O |  | inactive
